Results on 8 compounds are retold here after PubChem BioAssay (NCI).

Structures are written as SMILES. Values joined by “and” are separate entries in the source; they are usually repeats but may differ in a detail not shown here. Identical values can stand only once. The panel holds about 83,000 compounds, 20% with a hit somewhere; the sample as a whole holds those more often.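 96-well plates, one dose, 48 hours. Percent growth reported; active if below 10.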 Active and inactive are the calls of the source.

Some test systems named below: NCI-H23 lung; NCI-H226 lung; NCI-H322M lung; NCI-H460 lung; HOP-92 NSCLC; NCI-H522 lung; A549/ATCC NSCLC; 786-0 renal; COLO 205 colon; DU-145 prostate; K-562 leukemia; MALME-3M melanoma; MDA-MB-231 breast; RXF 393 renal; SF-268 CNS; SF-295 CNS; SF-539 CNS; UACC-257 melanoma; M14 melanoma; HOP-62 NSCLC.
Holding throughout (experiment): NCI-60 one-dose screen, 48 h (100 = growth as untreated, 0 = no growth, -100 = all killed)
Common to all, as to conditions: 10 µM unless noted

With `C[C@]12CC[C@H]3[C@@H](C[C@@H]4SC(Nc5cccc(F)c5)=N[C@@]45CC(=O)CC[C@]35C)[C@@H]1CCC2=O`, the growth in the assay on NCI-H23 lung was 55.1% (inactive); with NCI-H226 lung, 71.9% (inactive); in the assay with NCI-H322M lung it was 55.8% (inactive); with NCI-H460 lung, 52% (inactive); with HOP-92 NSCLC it was 68.9% (inactive); in the assay with NCI-H522 lung, -43.7% (active). The growth in the assay on A549/ATCC NSCLC was 35.4% (inactive); with 786-0 renal, -13.9% (active); in the assay on COLO 205 colon, 47.6% (inactive); in the assay with DU-145 prostate it was 17.2% (inactive); in the assay on K-562 leukemia, -0.515% (active); in the assay on MALME-3M melanoma it was 22.8% (inactive). The growth is 38.2% (inactive) in the assay on MDA-MB-231 breast; -28.4% (active) in the assay on RXF 393 renal; 55.7% (inactive) with SF-268 CNS; -18.8% (active) in the assay with SF-295 CNS; -5.93% (active) in the assay on SF-539 CNS; 73% (inactive) in the assay with UACC-257 melanoma. For the same compound, the growth in the assay with M14 melanoma was 44.8% (inactive).

Consider `CC(Oc1ccc(-c2ccccc2)cc1)C(=O)O` (stereo not drawn), for which the growth in the assay with NCI-H23 lung is 106% (inactive); in the assay with NCI-H226 lung, 95.5% (inactive); in the assay on NCI-H322M lung, 102% (inactive); in the assay on NCI-H460 lung it was 103% (inactive); with NCI-H522 lung it was 99.8% (inactive); with A549/ATCC NSCLC, 96.5% (inactive). Moreover, the growth in the assay with 786-0 renal is 101% (inactive); with COLO 205 colon, 102% (inactive); in the assay on DU-145 prostate it was 113% (inactive); in the assay on K-562 leukemia, 112% (inactive); in the assay with MDA-MB-231 breast, 108% (inactive); with SF-268 CNS, 105% (inactive). In addition, the results for the growth in the assay on SF-295 CNS, with SF-539 CNS and in the assay with UACC-257 melanoma were 102% (inactive), 99.6% (inactive) and 99.2% (inactive), respectively.

In the case of `C=CC1CN2CCC1CC2C(O)c1ccnc2ccccc12` (stereo not drawn), the growth was 24.4% (inactive) with NCI-H23 lung; 112% (inactive) in the assay with NCI-H226 lung; 145% (inactive) with NCI-H322M lung; 118% (inactive) with NCI-H460 lung; 24.2% (inactive) in the assay on NCI-H522 lung; 108% (inactive) in the assay on 786-0 renal. The growth in the assay with COLO 205 colon is 104% (inactive); with DU-145 prostate, 111% (inactive); in the assay with K-562 leukemia, 231% (inactive); with MALME-3M melanoma, 140% (inactive); in the assay with MDA-MB-231 breast, 125% (inactive); with SF-268 CNS it was 120% (inactive). The growth in the assay on SF-295 CNS is 121% (inactive); with SF-539 CNS, 121% (inactive); in the assay with UACC-257 melanoma, 158% (inactive); in the assay with M14 melanoma, 133% (inactive).

`CCCCCCCCCCCCCCCC[N+](C)(C)C`: the growth is -83.6% (active) and 20.7% (inactive) in the assay with NCI-H23 lung; -54.8% (active) and 46.7% (inactive) in the assay on NCI-H226 lung; -70% (active) and 60.7% (inactive) in the assay with NCI-H322M lung; -84% (active) and 0.102% (active) with NCI-H460 lung; -45.3% (active) and -18.4% (active) in the assay with HOP-92 NSCLC; 29.4% (inactive) with A549/ATCC NSCLC. The growth in the assay on 786-0 renal was -83.5% (active) and 4.56% (active); in the assay with COLO 205 colon, -74% (active) and -89.8% (active); with DU-145 prostate it was -91.4% (active) and 15.9% (inactive); in the assay with K-562 leukemia, -70% (active) and 9.42% (active); with MALME-3M melanoma it was -76.5% (active) and 13.8% (inactive); with MDA-MB-231 breast, -76.5% (active) and -8.58% (active). Also, the growth in the assay with RXF 393 renal was -31.9% (active); with SF-268 CNS it was -57.5% (active) and -3.48% (active); in the assay on SF-295 CNS, -65.5% (active) and 10.1% (inactive); with SF-539 CNS, -67.3% (active) and -8.94% (active); with UACC-257 melanoma, 61.2% (inactive); in the assay on M14 melanoma it was -87.8% (active) and -43.2% (active).

Turning to `CO/N=C1\CC[C@]2(C)[C@H]3CC[C@]4(C)C(=O)CC[C@H]4[C@@H]3C[C@@H]3SC(N)=N[C@@]32C1`, the growth in the assay with NCI-H23 lung is 99.4% (inactive); with NCI-H226 lung, 107% (inactive); with NCI-H322M lung, 105% (inactive); in the assay on NCI-H460 lung it was 98.9% (inactive); with HOP-92 NSCLC, 105% (inactive); with NCI-H522 lung, 94.9% (inactive). Besides, the growth in the assay with A549/ATCC NSCLC is 101% (inactive); in the assay on 786-0 renal it was 98% (inactive); in the assay on COLO 205 colon, 111% (inactive); with DU-145 prostate it was 87.9% (inactive); in the assay on K-562 leukemia, 70.7% (inactive); in the assay with MALME-3M melanoma, 94% (inactive). The growth in the assay on MDA-MB-231 breast was 101% (inactive); in the assay with RXF 393 renal it was 104% (inactive); in the assay on SF-268 CNS it was 93.5% (inactive); in the assay with SF-295 CNS, 99.1% (inactive); with SF-539 CNS, 100% (inactive); with UACC-257 melanoma, 101% (inactive). Moreover, the growth in the assay with M14 melanoma is 86% (inactive).

Regarding `COc1ccc(N)cc1OC`, the growth is 105% (inactive) in the assay on NCI-H23 lung; 107% (inactive) with NCI-H226 lung; 114% (inactive) in the assay on NCI-H322M lung; 119% (inactive) in the assay with NCI-H460 lung; 91.2% (inactive) in the assay on HOP-92 NSCLC; 105% (inactive) with A549/ATCC NSCLC. Also, the growth with 786-0 renal was 102% (inactive); in the assay on COLO 205 colon, 109% (inactive); with K-562 leukemia, 129% (inactive); in the assay on MALME-3M melanoma, 129% (inactive); in the assay on MDA-MB-231 breast, 87.1% (inactive); in the assay on RXF 393 renal, 125% (inactive). Also, the growth in the assay with SF-268 CNS was 106% (inactive); in the assay on SF-295 CNS, 93.9% (inactive); in the assay with SF-539 CNS, 110% (inactive); in the assay on UACC-257 melanoma, 107% (inactive); with M14 melanoma it was 109% (inactive).

In the case of `Cc1cc[n+](CCc2ccccc2)cc1`, the growth was 90.5% (inactive) and 111% (inactive) in the assay with NCI-H23 lung; 96% (inactive) and 96.5% (inactive) with NCI-H322M lung; 87.9% (inactive) and 114% (inactive) in the assay on HOP-62 NSCLC; 110% (inactive) and 103% (inactive) in the assay with NCI-H460 lung; 94.8% (inactive) and 85.5% (inactive) with NCI-H522 lung; 89.7% (inactive) and 100% (inactive) in the assay on 786-0 renal. The growth with COLO 205 colon is 127% (inactive) and 119% (inactive); with DU-145 prostate it was 95.3% (inactive) and 115% (inactive); with K-562 leukemia, 85.7% (inactive) and 89.1% (inactive); in the assay with MALME-3M melanoma it was 75.4% (inactive) and 88.6% (inactive); with MDA-MB-231 breast it was 115% (inactive) and 117% (inactive); in the assay with SF-268 CNS, 98.6% (inactive) and 108% (inactive). The growth in the assay with SF-295 CNS is 111% (inactive) and 97.7% (inactive); in the assay on SF-539 CNS, 97.5% (inactive) and 107% (inactive); in the assay on UACC-257 melanoma, 103% (inactive) and 95% (inactive); in the assay on M14 melanoma it was 97.2% (inactive) and 105% (inactive).

As for `CC[C@@H](C)C(=O)O[C@H]1[C@H](O)[C@H]2[C@@H](CN3C[C@@H](C)CC[C@H]3[C@@]2(C)O)[C@@H]2C[C@]34O[C@]5(O)[C@@H](OC(=O)[C@@](C)(O)CC)CC[C@@]3(C)[C@@H]5[C@@H](OC(C)=O)[C@@H](OC(C)=O)[C@H]4[C@@]21O`, the growth is 99.1% (inactive) with NCI-H23 lung; 81.2% (inactive) with NCI-H226 lung; 106% (inactive) in the assay on NCI-H322M lung; 111% (inactive) in the assay with NCI-H460 lung; 90% (inactive) in the assay with HOP-92 NSCLC; 100% (inactive) in the assay on NCI-H522 lung. In addition, the growth in the assay with A549/ATCC NSCLC is 70.5% (inactive); with 786-0 renal it was 101% (inactive); in the assay on COLO 205 colon, 92.1% (inactive); in the assay on DU-145 prostate, 107% (inactive); in the assay with K-562 leukemia, 83.9% (inactive); with MALME-3M melanoma, 103% (inactive). Moreover, the growth with MDA-MB-231 breast is 94.2% (inactive); with RXF 393 renal, 94.5% (inactive); in the assay with SF-268 CNS, 102% (inactive); with SF-295 CNS, 97.2% (inactive); in the assay on SF-539 CNS, 100% (inactive); in the assay with M14 melanoma, 95.6% (inactive).
